# According to PubChem BioAssay AID1159580 (chemical genetic matrix, 2015):
# Among all 5,500 compounds or so, about 2,000 (36%) were called active. About 18% were inconclusive and are not listed. This is one part of the list. Values without a mark were called inactive. Rule as the data show it: active = normalized growth mostly below about 0.91 (no sharp cut-off); inconclusive = no clear call, values can overlap the other calls; inactive = mostly above about 0.92.
# Assay: chemical genetic growth profiling, strain panel (AID 1159580);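 also: tested at 20 µM; growth read once vehicle control cultures reached saturation at 30 °C; 1 = growth at the plate median or of vehicle wells; lower values mean less growth of the strain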
# Settings: S. cerevisiae deletion strains, growth OD
smiles,measurement,setting,value
CCCCCCCCCCCCCCCCOP(=O)([O-])OCC[N+](C)(C)C,normalized growth,"locus YAL021C, strain ccr4, stronger effect = lower value",0.0619 (active)
same,normalized growth,"locus YAL026C, strain drs2, stronger effect = lower value",0.0625 (active)
same,normalized growth,"locus YAL030W, strain snc1, stronger effect = lower value",0.0575 (active)
same,normalized growth,"locus YBL061C, strain skt5, stronger effect = lower value",0.0614 (active)
same,normalized growth,"locus YBR009C, strain hhf1, stronger effect = lower value",0.0673 (active)
same,normalized growth,"locus YBR023C, strain chs3, stronger effect = lower value",0.0636 (active)
same,normalized growth,"locus YBR171W, strain sec66, stronger effect = lower value",0.0767 (active)
same,normalized growth,"locus YBR231C, strain swc5, stronger effect = lower value",0.0637 (active)
same,normalized growth,"locus YBR279W, strain paf1, stronger effect = lower value",0.0644 (active)
same,normalized growth,"locus YCL011C, strain gbp2, stronger effect = lower value",0.0569 (active)
same,normalized growth,"locus YCL016C, strain dcc1, stronger effect = lower value",0.0649 (active)
same,normalized growth,"locus YCL061C, strain MRC1, stronger effect = lower value",0.0638 (active)
same,normalized growth,"locus YCL069W, strain vba3, stronger effect = lower value",0.0585 (active)
same,normalized growth,"locus YCR088W, strain abp1, stronger effect = lower value",0.0589 (active)
same,normalized growth,"locus YDL005C, strain med2, stronger effect = lower value",0.0739 (active)
same,normalized growth,"locus YDL040C, strain nat1, stronger effect = lower value",0.062 (active)
same,normalized growth,"locus YDR001C, strain nth1, stronger effect = lower value",0.0559 (active)
same,normalized growth,"locus YDR069C, strain doa4, stronger effect = lower value",0.0612 (active)
same,normalized growth,"locus YDR137W, strain rgp1, stronger effect = lower value",0.105 (active)
same,normalized growth,"locus YDR159W, strain sac3, stronger effect = lower value",0.0874 (active)
same,normalized growth,"locus YDR195W, strain ref2",0.133 (active)
same,normalized growth,"locus YDR297W, strain sur2, stronger effect = lower value",0.0626 (active)
same,normalized growth,"locus YDR334W, strain swr1, stronger effect = lower value",0.0607 (active)
same,normalized growth,"locus YDR335W, strain msn5, stronger effect = lower value",0.0579 (active)
same,normalized growth,"locus YDR392W, strain spt3, stronger effect = lower value",0.0822 (active)
same,normalized growth,"locus YEL003W, strain gim4, stronger effect = lower value",0.0548 (active)
same,normalized growth,"locus YEL037C, strain rad23, stronger effect = lower value",0.0549 (active)
same,normalized growth,"locus YEL061C, strain CIN8 (second series), stronger effect = lower value",0.0587 (active)
same,normalized growth,"locus YER015W, strain faa2, stronger effect = lower value",0.0638 (active)
same,normalized growth,"locus YER016W, strain bim1, stronger effect = lower value",0.0622 (active)
same,normalized growth,"locus YER111C, strain swi4, stronger effect = lower value",0.0695 (active)
same,normalized growth,"locus YER155C, strain BEM2 (second series), stronger effect = lower value",0.0842 (active)
same,normalized growth,"locus YFR010W, strain ubp6, stronger effect = lower value",0.0648 (active)
same,normalized growth,"locus YGL167C, strain pmr1, stronger effect = lower value",0.0766 (active)
same,normalized growth,"locus YGL173C, strain kem1, stronger effect = lower value",0.082 (active)
same,normalized growth,"locus YGL227W, strain vid30, stronger effect = lower value",0.0637 (active)
same,normalized growth,"locus YGL240W, strain doc1, stronger effect = lower value",0.0747 (active)
same,normalized growth,"locus YGL253W, strain hxk2, stronger effect = lower value",0.0509 (active)
same,normalized growth,"locus YHR013C, strain ard1, stronger effect = lower value",0.14 (active)
same,normalized growth,"locus YHR027C, strain rpn1, stronger effect = lower value",0.0701 (active)
same,normalized growth,"locus YHR030C, strain SLT2, stronger effect = lower value",0.971
same,normalized growth,"locus YHR079C, strain IRE1, stronger effect = lower value",0.967
same,normalized growth,"locus YHR142W, strain chs7, stronger effect = lower value",0.0698 (active)
same,normalized growth,"locus YJL092W, strain hpr5, stronger effect = lower value",0.0564 (active)
same,normalized growth,"locus YJL095W, strain BCK1 (second series), stronger effect = lower value",0.0584 (active)
same,normalized growth,"locus YJL095W, strain BCK1, stronger effect = lower value",0.985
same,normalized growth,"locus YJL115W, strain asf1, stronger effect = lower value",0.0702 (active)
same,normalized growth,"locus YJL129C, strain trk1, stronger effect = lower value",0.0808 (active)
same,normalized growth,"locus YJL154C, strain vps35, stronger effect = lower value",0.0578 (active)
same,normalized growth,"locus YJL164C, strain tpk1, stronger effect = lower value",0.0591 (active)
same,normalized growth,"locus YJL166W, strain qcr8, stronger effect = lower value",0.061 (active)
same,normalized growth,"locus YJR066W, strain TOR1, stronger effect = lower value",0.915
same,normalized growth,"locus YKL160W, strain elf1, stronger effect = lower value",0.0625 (active)
same,normalized growth,"locus YKR026C, strain gcn3, stronger effect = lower value",0.0625 (active)
same,normalized growth,"locus YKR091W, strain srl3, stronger effect = lower value",0.072 (active)
same,normalized growth,"locus YLL001W, strain dnm1, stronger effect = lower value",0.0583 (active)
same,normalized growth,"locus YLL026W, stronger effect = lower value",0.0591 (active)
same,normalized growth,"locus YLL041C, strain sdh2, stronger effect = lower value",0.058 (active)
same,normalized growth,"locus YLR027C, strain aat2, stronger effect = lower value",0.0551 (active)
same,normalized growth,"locus YLR113W, strain HOG1, stronger effect = lower value",1.07
same,normalized growth,"locus YLR221C, strain rsa3, stronger effect = lower value",0.0588 (active)
same,normalized growth,"locus YLR258W, strain gsy2, stronger effect = lower value",0.0598 (active)
same,normalized growth,"locus YLR262C, strain YPT6 (second series), stronger effect = lower value",0.0755 (active)
same,normalized growth,"locus YLR320W, strain mms22, stronger effect = lower value",0.0754 (active)
same,normalized growth,"locus YLR342W, strain FKS1, stronger effect = lower value",0.0648 (active)
same,normalized growth,"locus YLR357W, strain rsc2, stronger effect = lower value",0.121 (active)
same,normalized growth,"locus YLR370C, strain arc18, stronger effect = lower value",0.062 (active)
same,normalized growth,"locus YLR384C, strain iki3, stronger effect = lower value",0.0585 (active)
same,normalized growth,"locus YML120C, strain ndi1, stronger effect = lower value",0.0597 (active)
same,normalized growth,"locus YMR058W, strain fet3, stronger effect = lower value",0.0574 (active)
same,normalized growth,"locus YMR125W, strain sto1, stronger effect = lower value",0.075 (active)
same,normalized growth,"locus YMR129W, stronger effect = lower value",0.0586 (active)
same,normalized growth,"locus YMR205C, strain PFK2, stronger effect = lower value",0.0871 (active)
same,normalized growth,"locus YMR231W, strain pep5, stronger effect = lower value",0.173 (active)
same,normalized growth,"locus YNL071W, strain lat1, stronger effect = lower value",0.0608 (active)
same,normalized growth,"locus YNL183C, strain NPR1, stronger effect = lower value",0.912
same,normalized growth,"locus YNL209W, strain ssb2, stronger effect = lower value",0.0625 (active)
same,normalized growth,"locus YNL248C, strain rpa49, stronger effect = lower value",0.0698 (active)
same,normalized growth,"locus YNL322C, strain KRE1 (second series), stronger effect = lower value",0.0641 (active)
same,normalized growth,"locus YNR049C, strain mso1, stronger effect = lower value",0.0585 (active)
same,normalized growth,"locus YOR001W, strain rrp6, stronger effect = lower value",0.0712 (active)
same,normalized growth,"locus YOR070C, strain gyp1, stronger effect = lower value",0.0615 (active)
same,normalized growth,"locus YOR080W, strain dia2, stronger effect = lower value",0.0657 (active)
same,normalized growth,"locus YOR083W, strain WHI5, stronger effect = lower value",0.0753 (active)
same,normalized growth,"locus YOR106W, strain vam3, stronger effect = lower value",0.0675 (active)
same,normalized growth,"locus YOR231W, strain MKK1, stronger effect = lower value",0.953
same,normalized growth,"locus YOR265W, strain rbl2, stronger effect = lower value",0.0614 (active)
same,normalized growth,"locus YOR270C, strain vph1, stronger effect = lower value",0.093 (active)
same,normalized growth,"locus YOR290C, strain snf2, stronger effect = lower value",0.069 (active)
same,normalized growth,"locus YPL051W, strain arl3, stronger effect = lower value",0.0646 (active)
same,normalized growth,"locus YPL078C, strain atp4, stronger effect = lower value",0.0596 (active)
same,normalized growth,"locus YPL106C, strain sse1, stronger effect = lower value",0.0983 (active)
same,normalized growth,"locus YPL240C, strain hsp82, stronger effect = lower value",0.0574 (active)
same,normalized growth,"locus YPL256C, strain CLN2, stronger effect = lower value",1.01
CCCCCCCCCCCCCCCCCCOC[C@H](COP(=O)([O-])OCC[N+](C)(C)C)OC,normalized growth,"locus YAL013W, strain DEP1, stronger effect = lower value",1
same,normalized growth,"locus YAL040C, strain CLN3, stronger effect = lower value",1.04
same,normalized growth,"locus YCL061C, strain MRC1 (second series), stronger effect = lower value",1.02
same,normalized growth,"locus YDR363W, strain ESC2, stronger effect = lower value",0.992
same,normalized growth,"locus YER002W, strain NOP16, stronger effect = lower value",1.04
same,normalized growth,"locus YMR263W, strain SAP30, stronger effect = lower value",0.998
same,normalized growth,"locus YMR307W, strain GAS1, stronger effect = lower value",1
same,normalized growth,"locus YNL153C, strain GIM3, stronger effect = lower value",0.997
same,normalized growth,"locus YNL175C, strain NOP13, stronger effect = lower value",1.05
same,normalized growth,"locus YNL197C, strain WHI3, stronger effect = lower value",1.01
same,normalized growth,"locus YNL224C, strain SQS1, stronger effect = lower value",1.04
same,normalized growth,"locus YNL322C, strain KRE1, stronger effect = lower value",0.988
same,normalized growth,"locus YOR083W, strain WHI5 (second series), stronger effect = lower value",1.02
